Structures are written as SMILES. “And” between values parts separate entries of the source, which are not always exact repeats. Equal values may be shown once. About 83,000 compounds went through this panel and 20% of them were active in at least one assay; those are over-represented in the sample as a whole.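 Note: values are percent growth. 100 is the growth of untreated cells, values between 100 and 0 indicate rising inhibition; between -100 and 0 indicates cell death.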 Unmarked numbers belong to inactive results. The source made the active and inactive calls. How the source made its calls: active means growth percent below 10; inactive means the rest.

The test deals with EKVX NSCLC. The test is described as follows: NCI-60 one-dose screen, 48 h (100 = growth as untreated, 0 = no growth, -100 = all killed). The settings on record: 10 µM unless noted.
As to `Cc1cc(Br)ccc1-n1cc(C#N)c(N)c1C(=O)c1ccc(Br)cc1`, the growth is 97.8%. `CCCCCCN1C=C/C(=C\C(=O)n2ccc3ccccc32)c2ccccc21`: the growth is 36.3%. In the case of `Cc1ccc(CSC2=C(Cl)CN(c3ccc(Cl)cc3)C2=O)cc1`, the growth is 104%. In the case of `Clc1ccc(CSc2nnc(-c3ccc(Cl)cc3)n2-c2ccccc2)cc1`, the growth is 86.6%. With `NS(=O)(=O)c1ccc(CCn2c(-c3ccc(C(=O)O)cc3)nc(-c3ccccc3)c2-c2ccccc2)cc1` the figure was 100%. For the molecule `CC(=C(c1ccc(OCCCN(C)C)cc1)c1ccc(OCCCN(C)C)cc1)c1ccc(Cl)cc1`, the growth is 94.7%.

As to `CC[C@]12CC(C(=O)OC)=C3Nc4ccccc4[C@@]34CCN(C14)[C@@H]1c3cc4c(cc3O[C@@H]1[C@H]2O)NC1=C(C(=O)OC)C[C@@]2(CC)C3N(CC[C@@]143)C[C@H]1O[C@H]12` (stereo not given in full), the growth is 26.1%. Next, `Cc1ccc(-c2csc(N/N=C/c3cccs3)n2)cc1`: 65.2%; `CN1CCC[C@]2(C)[C@H]3CC[C@@H]4[C@@H]5[C@H]6OC[C@@]5(CCC6(C)C)CC[C@@]4(C)[C@]3(C)CC[C@H]2C1(C)C`: 99.6%. Next, `O=S(=O)(Oc1ccc(-c2cn3ccoc3n2)cc1)c1cccc(C(F)(F)F)c1`: 102%; `CC(Nc1c(C#N)cnc2ccc(-c3cncc(-c4n[nH]c(=O)o4)c3)cc12)c1ccccc1` (stereo not given): -12% (active). As for `C#CCN(C)CCCOc1ccc(NC(=O)CCCCCCCCC(=O)NO)cc1Cl`, the growth was 68.8%.

For the molecule `CCCc1cc2cc(-n3nc(CC)c4c3CC(C)(C)CC4=O)cc(NC3CCC(O)CC3)c2c(=O)[nH]1` (stereo not given), the growth was 52.4%. Turning to `O=C(CN1CCN(c2cc(=O)[nH]c3ccc(F)cc23)CC1)N(c1ccccc1)c1ccccc1`, the growth was 96.8%. As for `CN1CCN(c2ccc(Nc3nc(NCCCNS(=O)(=O)c4cccc(F)c4)c4sccc4n3)cc2)CC1`, the growth was 83.3%. With `COc1ccc(C(=NNS(=O)(=O)c2ccc(C)cc2)c2ccccc2)cc1OC`, the growth is 95.4%. `COc1ccc(/C=N/NC(=O)c2c(N)nn(C)c2Nc2ccccc2)cc1Oc1ccccc1`: the growth was 88.1%.

For `C#C[C@]1(O)CC[C@H]2[C@@H]3CC=C4c5sc(NCc6ccccc6)nc5CC[C@]4(C)[C@H]3CC[C@@]21C`, the growth is 55.4%. Next, `Cc1cc(NS(=O)(=O)c2ccc(NC(=O)CSc3nc4ccccc4c(=O)n3-c3ccccc3)cc2)no1`: 96.8%; `CC(C)NC(=O)c1cc(-c2ccc(NC(=O)Nc3ccc(F)c(C(F)(F)F)c3)cc2)nc2cccnc12`: 95.3%. As to `CCOC(=O)c1cccnc1Nc1ccc(NC(=O)Nc2ccc(Cl)c(C(F)(F)F)c2)cc1`, the growth is 40.6%.

As to `O=C(CSc1nc2ccccc2c(=O)n1-c1ccc(S(=O)(=O)Nc2ccc(Cl)nn2)cc1)Nc1ccc(S(=O)(=O)Nc2ccc(Cl)nn2)cc1`, the growth is 99.8%.

As for `COc1cc(-c2nc(-c3ccccc3)[nH]c2-c2ccnc(NCCCNS(=O)(=O)c3ccc(C(F)(F)F)cc3)n2)ccc1Cl`, the growth was 30% and 44.9%. Turning to `Cc1csc(/N=C(N)/N=C(\N)c2cccc(C#N)c2)n1`, the growth was 82.8%. As to `CC[C@]12C=CCN3CC[C@]4(C(=C(C(=O)OC)C1)Nc1cc5c(cc14)[C@@H]1[C@H](O5)[C@@H](O)[C@@]4(CC)CC(C(=O)OC)=C5Nc6cc(O)ccc6[C@@]56CCN1C46)C32` (stereo not given in full), the growth was 16.3%. In the case of `COc1ccc(OC)c(CCn2cncc2-c2c[nH]c3ccc(Cl)cc23)c1`, the growth was 37.5%.

As for `Cc1ccc(-c2cc3nc(C(Cl)Cl)nc(-c4ccc(S(=O)(=O)N(C)C)cc4)n3n2)cc1`, the growth is 103%. Next, `CC1=C(C)C(=O)C(Nc2cccc(C(=O)OC(C)(C)C)c2)=C(Cl)C1=O`: 90.2%. Turning to `COC(=O)c1ccc(NC2=C(Cl)C(=O)C(C)=C(C)C2=O)cc1`, the growth was 53.2%.

In the case of `Cc1nc(/N=C(N)/N=C(\N)c2cccc(Br)c2)sc1C`, the growth is 60.2%. On to `COC(=O)c1cccc(NC2=C(Cl)C(=O)c3nc(C)ccc3C2=O)c1`, for which the growth is 54.3%. For the molecule `CN(C)c1ccc(/C=N/Nc2nc(N/N=C/c3ccc(N(C)C)cc3)nc(N3CCCCC3)n2)cc1`, the growth is 97%. As for `OCC(Nc1ncnc2ccc(-c3cnc4cnccn34)cc12)c1ccccc1` (stereo not given), the growth was 52.3%. For the molecule `COc1ccc(-c2cc(-c3ccc(N4CCOCC4)cc3)n3c(n2)nc2ccccc23)cc1OC`, the growth is 88.3%. Next, `CCOC(=O)c1c(NC(=O)c2cccc(C(F)(F)F)c2)sc2c1CCC(=O)C2`: 39.4%; `CN1CCN(c2ccc(Nc3nc(NCCCNS(=O)(=O)c4ccc(Cl)cc4)c4sccc4n3)cc2)CC1`: 50.8%. For the molecule `CCOC(=O)C(=O)Nc1ccc2c(ccn2C(=O)c2cccc(F)c2)c1`, the growth was 82.8%. In the case of `CCOc1cccc(/C(N)=N/C(N)=N/c2nc3ccccc3s2)c1`, the growth is 73.3%.

Consider `CN1CCN(c2ccc(Nc3nc(NCCCNS(=O)(=O)c4ccc(C(F)(F)F)cc4)c4sccc4n3)cc2)CC1`, for which the growth was 0.826% (active). With `Cc1ccc2c(n1)C(=O)C(Cl)=C(Nc1cccc(C(F)(F)F)c1)C2=O`, the growth is 58.1%.

These data come from PubChem BioAssay (NCI).
